Legend:
[1] = molecular target: T1, Protein kinase C epsilon type (Homo sapiens) (UniProt Q02156); details: at 10 µM
T1 sequence (whole entry): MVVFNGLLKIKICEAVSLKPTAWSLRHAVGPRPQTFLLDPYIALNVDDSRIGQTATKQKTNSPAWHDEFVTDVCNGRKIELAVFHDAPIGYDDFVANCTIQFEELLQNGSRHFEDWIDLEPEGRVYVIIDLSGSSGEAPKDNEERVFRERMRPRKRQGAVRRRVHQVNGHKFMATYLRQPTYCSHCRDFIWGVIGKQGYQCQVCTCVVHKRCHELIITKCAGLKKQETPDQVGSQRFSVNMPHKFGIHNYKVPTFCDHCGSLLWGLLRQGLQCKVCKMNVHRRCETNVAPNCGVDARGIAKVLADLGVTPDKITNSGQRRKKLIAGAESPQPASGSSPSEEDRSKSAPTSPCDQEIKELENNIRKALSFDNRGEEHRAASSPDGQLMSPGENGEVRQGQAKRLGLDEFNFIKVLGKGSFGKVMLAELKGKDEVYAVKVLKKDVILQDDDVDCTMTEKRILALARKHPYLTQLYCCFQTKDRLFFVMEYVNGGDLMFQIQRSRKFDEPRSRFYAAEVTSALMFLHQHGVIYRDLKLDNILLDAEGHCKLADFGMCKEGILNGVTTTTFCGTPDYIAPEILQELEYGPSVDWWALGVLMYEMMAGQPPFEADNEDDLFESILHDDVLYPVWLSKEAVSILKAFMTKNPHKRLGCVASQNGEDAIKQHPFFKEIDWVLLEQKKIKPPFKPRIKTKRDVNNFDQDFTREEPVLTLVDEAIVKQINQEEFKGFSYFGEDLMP

[2] = molecular target: T1, Protein kinase C epsilon type (Homo sapiens); details: at 1 µM

SMILES	residual activity [1]	residual activity [2]
O=S(=O)(c1cccc2cnccc12)N1CCCNCC1	69%	–
O=C1C(Cl)=C(N2C(=O)CCC2=O)C(=O)c2ccccc21	26%	90%
Cn1sc(=O)n(Cc2ccccc2)c1=O	11%	88%
CC(C)c1nn(-c2c(Cl)cccc2Cl)c2nc(Cc3ccc(OCCO)cc3)[nH]c(=O)c12	82%	99%
O=C1NC(=O)c2c1c1c3ccccc3[nH]c1n1cncc21	94%	105%
Nc1ncnc2c1c(-c1ccc(Oc3ccccc3)cc1)cn2C1CCCC1	84%	84%
O=C(NC(NC(=S)Nc1ccc(F)c([N+](=O)[O-])c1)C(Cl)(Cl)Cl)C(c1ccccc1)c1ccccc1 (configuration not stated)	96%	84%
Nc1ncnc2[nH]nc(Nc3ccc(F)cc3)c12	112%	123%
COc1ccc2c(c1)c(C1=C(c3c[nH]c4ccccc34)C(=O)NC1=O)cn2CCCN(C)C	0%	3%
O=C(c1ccccc1)c1ccc(N2CCOCC2)cc1O	95%	89%
O=c1cc(N2CCNCC2)oc2c(-c3ccccc3)cccc12	98%	93%
CC(C)(C)n1nc(Cc2cccc3ccccc23)c2c(N)ncnc21	100%	91%
NC(=O)Nc1sc(-c2ccc(F)cc2)cc1C(N)=O	94%	102%
O=C1NC(=O)C(c2c[nH]c3ccccc23)=C1c1c[nH]c2ccccc12	21%	63%
COc1ccc(Cl)cc1NC(=O)Nc1cc(C)nc2ccccc12	97%	82%
Cc1cc(C)c(/C=C2\C(=O)Nc3ccccc32)[nH]1	–	82%
CC(C)[C@H](CO)Nc1nc(Nc2cc(N)cc(Cl)c2)c2ncn(C(C)C)c2n1	98%	100%

SMILES	residual activity [1]	residual activity [2]
CCCC(=O)Oc1ccc2[nH]c(C(=O)c3cc4ccccc4[nH]3)cc2c1	93%	85%
CN(C)S(=O)(=O)c1ccc2c(c1)/C(=C/c1cc3c([nH]1)CCCC3)C(=O)N2	85%	98%
O=C1NC(=O)C(c2cn(CCCn3ccnc3)c3ccccc23)=C1Nc1ccccc1	3%	21%
O=C(Nc1nc2ccccc2n1CCN1CCOCC1)c1cccc([N+](=O)[O-])c1	102%	86%
Nc1ncnc2c1cnn2-c1ccccc1	101%	80%
O=C(O)/C=C/c1cc(Br)c(Br)c(Br)c1Br	102%	104%
COc1cc2nccc(Oc3ccc(NC(=S)NC(=O)c4ccccc4C)cc3)c2cc1OC	88%	85%
COc1ccc(-c2cnc3c(-c4ccsc4)cnn3c2)cc1	100%	86%
CCOC(=O)c1c(C)[nH]c(/C=C2\C(=O)Nc3ccccc32)c1C	88%	83%
CC(C)N(CCC(=O)c1ccc2ccccc2c1)Cc1ccccc1	–	83%
CSc1nc(-c2ccc(F)cc2)c(-c2ccnc(NC(C)c3ccccc3)c2)[nH]1 (configuration not stated)	101%	125%
Oc1cccc(-c2nc(N3CCOCC3)c3oc4ncccc4c3n2)c1	99%	91%
NCCNc1ncc(C(N)=O)c(Nc2cccc(C(F)(F)F)c2)n1	62%	77%
O=S(=O)(NCCNC/C=C/c1ccc(Br)cc1)c1cccc2cnccc12	76%	–
O=c1cc(N2CCOCC2)oc2c1ccc1ccccc12	87%	87%
O=C1Nc2ccc(Cl)cc2/C1=C/c1cc(Cl)c(O)c(Cl)c1	97%	87%
